Measurements from the supplement of paper PMC11732987, “Enantioselective OTUD7B fragment discovery through chemoproteomics screening and high-throughput optimisation” (Communications Chemistry, 2025).

Experiments:
Test in all cases: log2 ratio of Biotin-Ahx-Ub-VS probe labelling (fragment/DMSO); higher = less target engagement (more negative = stronger competition), active = hit call of the paper (q ≤ 0.05, log2 ratio ≤ -1)
Settings in all cases: compound concentration: 200 uM; treatment time: 3 h
OTUD6B = target: T1, OTUD6B (UniProt Q8N6M0)
T1 sequence (whole entry): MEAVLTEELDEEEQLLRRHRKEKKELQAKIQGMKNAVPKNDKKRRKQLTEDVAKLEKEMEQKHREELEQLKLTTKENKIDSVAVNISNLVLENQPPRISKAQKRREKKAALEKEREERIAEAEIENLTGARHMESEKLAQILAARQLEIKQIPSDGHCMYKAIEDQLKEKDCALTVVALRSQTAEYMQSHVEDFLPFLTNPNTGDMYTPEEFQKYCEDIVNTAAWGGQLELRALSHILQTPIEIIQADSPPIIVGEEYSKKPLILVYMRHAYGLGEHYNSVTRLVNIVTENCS
In short: (§1)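 Labelled DUBs from HEK293T lysate were NeutrAvidin-enriched, digested with LysC and trypsin, and run by diaPASEF LC-MS/MS. Before that, each 495 µg sample in Tris/CHAPS/IGEPAL buffer with protease inhibitors was treated in triplicate with fragment at 200 µM or vehicle for 3 h, then with Biotin-Ahx-Ub-VS at 0.5 µM final for 1 h. Values are average log2 ratios of fragment over vehicle by unpaired t-test, based on global-median-normalised Spectronaut label-free quantities from proteins with ≥2 unique peptides.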

OTUD7B = target: T2, OTUD7B (UniProt Q6GQQ9)
T2 sequence (whole entry): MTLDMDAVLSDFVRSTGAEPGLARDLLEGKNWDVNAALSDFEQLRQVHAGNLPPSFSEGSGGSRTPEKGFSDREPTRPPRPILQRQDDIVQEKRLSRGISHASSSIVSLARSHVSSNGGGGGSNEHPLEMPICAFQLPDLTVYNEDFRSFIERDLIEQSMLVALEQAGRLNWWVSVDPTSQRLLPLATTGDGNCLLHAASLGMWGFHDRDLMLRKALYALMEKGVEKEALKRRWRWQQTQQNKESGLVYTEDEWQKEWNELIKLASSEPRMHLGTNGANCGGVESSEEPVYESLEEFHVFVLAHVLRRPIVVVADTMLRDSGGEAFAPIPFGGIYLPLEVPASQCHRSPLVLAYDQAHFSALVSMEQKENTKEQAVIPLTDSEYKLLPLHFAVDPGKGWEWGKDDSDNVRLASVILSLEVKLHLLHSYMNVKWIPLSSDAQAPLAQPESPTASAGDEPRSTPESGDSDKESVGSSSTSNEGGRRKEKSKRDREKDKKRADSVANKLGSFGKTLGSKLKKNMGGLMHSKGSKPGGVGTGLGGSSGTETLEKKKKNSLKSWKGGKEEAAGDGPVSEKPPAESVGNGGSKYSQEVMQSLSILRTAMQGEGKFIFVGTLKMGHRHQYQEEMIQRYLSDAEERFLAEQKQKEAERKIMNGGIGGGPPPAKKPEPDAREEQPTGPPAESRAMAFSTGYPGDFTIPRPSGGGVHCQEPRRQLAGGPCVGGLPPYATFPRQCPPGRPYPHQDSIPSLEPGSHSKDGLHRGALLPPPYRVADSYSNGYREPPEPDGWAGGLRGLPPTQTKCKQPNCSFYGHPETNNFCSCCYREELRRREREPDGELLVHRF
In short: as §1

PRPF8 = PRPF8 (UniProt Q6P2Q9)
In short: as §1

PSMD7 = target: T3, PSMD7 (UniProt P51665)
T3 sequence (whole entry): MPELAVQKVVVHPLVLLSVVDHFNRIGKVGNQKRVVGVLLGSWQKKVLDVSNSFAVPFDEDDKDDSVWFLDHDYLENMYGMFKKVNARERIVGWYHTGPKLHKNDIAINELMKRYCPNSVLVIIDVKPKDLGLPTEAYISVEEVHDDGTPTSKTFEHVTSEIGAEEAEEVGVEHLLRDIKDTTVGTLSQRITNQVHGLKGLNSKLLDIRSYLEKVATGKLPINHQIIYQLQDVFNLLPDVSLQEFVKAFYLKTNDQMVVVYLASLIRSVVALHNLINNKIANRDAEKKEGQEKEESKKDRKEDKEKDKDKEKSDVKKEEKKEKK
In short: as §1

UCHL1 = UCHL1 (UniProt P09936)
Sequence of UCHL1 (P09936 whole entry, looked up): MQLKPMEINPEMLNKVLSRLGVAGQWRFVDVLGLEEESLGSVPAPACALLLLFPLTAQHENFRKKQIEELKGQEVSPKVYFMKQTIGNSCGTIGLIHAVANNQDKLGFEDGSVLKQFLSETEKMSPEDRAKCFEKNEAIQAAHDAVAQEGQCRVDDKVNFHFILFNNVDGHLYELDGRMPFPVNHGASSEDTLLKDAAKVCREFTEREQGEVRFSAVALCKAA
In short: as §1

UCHL3 = target: T4, UCHL3 (UniProt P15374)
T4 sequence (whole entry): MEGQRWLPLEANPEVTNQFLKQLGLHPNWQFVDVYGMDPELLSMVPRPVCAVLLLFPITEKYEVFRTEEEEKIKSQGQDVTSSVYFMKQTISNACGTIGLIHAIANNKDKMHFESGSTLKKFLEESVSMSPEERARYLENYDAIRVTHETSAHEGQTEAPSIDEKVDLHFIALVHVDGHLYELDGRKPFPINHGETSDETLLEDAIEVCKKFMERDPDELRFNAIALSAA
In short: as §1

UCHL5 = target: T5, UCHL5 (UniProt Q9Y5K5)
T5 sequence (whole entry): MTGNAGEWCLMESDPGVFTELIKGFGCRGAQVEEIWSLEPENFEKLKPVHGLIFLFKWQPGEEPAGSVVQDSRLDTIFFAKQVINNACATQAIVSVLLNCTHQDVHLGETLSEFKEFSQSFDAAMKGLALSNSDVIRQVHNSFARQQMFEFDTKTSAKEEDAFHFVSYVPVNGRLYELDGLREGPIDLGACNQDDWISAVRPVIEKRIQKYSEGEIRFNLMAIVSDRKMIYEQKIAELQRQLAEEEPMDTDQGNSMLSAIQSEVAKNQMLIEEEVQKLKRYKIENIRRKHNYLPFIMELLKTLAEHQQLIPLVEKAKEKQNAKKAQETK
In short: as §1

USP10 = USP10 (UniProt Q14694)
Sequence of USP10 (Q14694 whole entry): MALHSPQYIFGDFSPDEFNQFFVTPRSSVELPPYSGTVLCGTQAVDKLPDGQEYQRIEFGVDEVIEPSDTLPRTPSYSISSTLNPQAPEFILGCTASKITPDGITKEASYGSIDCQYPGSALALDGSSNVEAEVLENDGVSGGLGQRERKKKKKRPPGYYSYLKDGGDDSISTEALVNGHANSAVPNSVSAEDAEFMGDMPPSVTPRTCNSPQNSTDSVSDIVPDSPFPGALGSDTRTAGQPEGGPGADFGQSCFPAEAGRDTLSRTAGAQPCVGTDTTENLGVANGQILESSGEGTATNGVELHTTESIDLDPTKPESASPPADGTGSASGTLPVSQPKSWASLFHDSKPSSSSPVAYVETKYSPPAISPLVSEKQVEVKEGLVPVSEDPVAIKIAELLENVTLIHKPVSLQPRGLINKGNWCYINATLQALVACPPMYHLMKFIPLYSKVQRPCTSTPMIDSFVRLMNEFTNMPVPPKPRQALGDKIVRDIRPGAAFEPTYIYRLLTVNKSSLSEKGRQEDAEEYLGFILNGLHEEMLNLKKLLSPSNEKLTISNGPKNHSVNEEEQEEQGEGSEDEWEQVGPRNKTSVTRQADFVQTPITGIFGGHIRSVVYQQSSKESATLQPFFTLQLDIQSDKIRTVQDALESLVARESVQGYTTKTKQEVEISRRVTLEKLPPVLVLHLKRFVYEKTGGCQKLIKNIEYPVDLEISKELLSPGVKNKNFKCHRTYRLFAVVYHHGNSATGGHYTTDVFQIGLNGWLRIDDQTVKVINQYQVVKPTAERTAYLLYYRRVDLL
In short: as §1

USP15 = target: T6, USP15 (UniProt Q9Y4E8)
T6 sequence (whole entry): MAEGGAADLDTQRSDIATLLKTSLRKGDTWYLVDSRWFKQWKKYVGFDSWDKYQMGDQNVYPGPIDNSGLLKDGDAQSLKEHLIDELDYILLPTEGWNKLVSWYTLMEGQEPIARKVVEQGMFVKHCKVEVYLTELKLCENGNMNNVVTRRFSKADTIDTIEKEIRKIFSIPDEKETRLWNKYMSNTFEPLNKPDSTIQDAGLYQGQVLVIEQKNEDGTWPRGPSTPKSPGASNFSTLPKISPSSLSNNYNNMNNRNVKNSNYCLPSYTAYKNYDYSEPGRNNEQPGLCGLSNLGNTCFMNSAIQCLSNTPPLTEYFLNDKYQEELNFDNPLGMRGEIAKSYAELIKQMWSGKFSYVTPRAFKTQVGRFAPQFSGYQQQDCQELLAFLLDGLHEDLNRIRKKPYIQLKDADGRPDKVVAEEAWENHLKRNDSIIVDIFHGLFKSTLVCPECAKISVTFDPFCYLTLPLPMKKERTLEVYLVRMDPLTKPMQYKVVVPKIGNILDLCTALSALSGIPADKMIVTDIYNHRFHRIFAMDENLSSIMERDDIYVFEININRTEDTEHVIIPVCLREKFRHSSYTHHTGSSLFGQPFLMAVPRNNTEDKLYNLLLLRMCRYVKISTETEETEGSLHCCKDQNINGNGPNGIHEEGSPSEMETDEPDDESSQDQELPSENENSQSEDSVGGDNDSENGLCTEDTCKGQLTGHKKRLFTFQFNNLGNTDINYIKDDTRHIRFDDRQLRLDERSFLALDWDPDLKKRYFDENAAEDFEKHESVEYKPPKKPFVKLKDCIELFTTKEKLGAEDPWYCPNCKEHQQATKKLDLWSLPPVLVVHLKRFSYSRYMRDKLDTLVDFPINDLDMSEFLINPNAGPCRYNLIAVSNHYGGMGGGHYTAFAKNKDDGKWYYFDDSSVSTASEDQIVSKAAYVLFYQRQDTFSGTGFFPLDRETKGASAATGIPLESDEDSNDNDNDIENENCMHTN
In short: as §1

Measured: log2 ratio of Biotin-Ahx-Ub-VS probe labelling

CN(C)C(=O)c1ccc(CNC(=O)CCl)cc1
inactive: OTUD6B -0.0231 | OTUD7B -0.351 | PRPF8 -0.0967 | PSMD7 -0.0924 | UCHL3 0.248 | UCHL5 -0.118 | USP10 -0.0496 | USP15 0.0414
active: UCHL1 -1.23
